Test results published in the supplement of paper PMC6607015.
Counter-ions that a name gives are not always drawn.

These molecules were tested on A431 (assay: filipin (cholesterol) integrated intensity within LBPA endosomes, Z-score; higher = more cholesterol in LBPA endosomes). Conditions: compound concentration in added solution (µM; 5 µl added to 20 µl cells): 10; 18 h.
Summary of the method: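 Per-cell integrated LBPA or filipin intensity, whole-cell or within LBPA endosomes, is expressed as Z-scores normalised in AcuityXpress. HeLa MZ or A431 cells, 3,500 per well in 20 µl, sat on 5 µl of 10 µM compound solution in duplicate 384-well imaging plates for 18 h. They were then fixed in 4% PFA, stained, imaged in four 20× fields per well and segmented using MetaXpress.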

Row | Structure (SMILES) | filipin (z-score)
1 | O=c1cc(-c2ccc(O)c(O)c2)oc2cc(O)cc(O)c12 [Luteolin] | -0.468
2 | CC(C)(O/N=C(\C(=O)N[C@@H]1C(=O)N2C(C(=O)[O-])=C(C[n+]3ccccc3)CS[C@H]12)c1csc(N)n1)C(=O)O [Ceftazidime pentahydrate] | -0.531
3 | CC(=O)OCC(=O)[C@@]1(OC(C)=O)[C@@H](C)C[C@H]2[C@@H]3C[C@H](F)C4=CC(=O)C=C[C@]4(C)[C@@]3(F)[C@@H](O)C[C@@]21C [Diflorasone Diacetate] | -0.354
4 | CN(C)CCn1nnnc1SCC1=C(C(=O)O)N2C(=O)[C@@H](NC(=O)Cc3csc(N)n3)[C@H]2SC1 [Cefotiam hydrochloride] | -0.548
5 | CCCOc1ccc(C(=O)OCCN(CC)CC)cc1N [Proparacaine hydrochloride] | -0.454
6 | COc1ccc(NS(=O)(=O)c2ccc(N)cc2)nn1 [Sulfamethoxypyridazine] | -0.455
7 | CCC(=O)O[C@]1(C(=O)SCF)[C@H](C)C[C@H]2[C@@H]3C[C@H](F)C4=CC(=O)C=C[C@]4(C)[C@@]3(F)[C@@H](O)C[C@@]21C [Fluticasone propionate] | -0.0798
8 | O=C(O)CCNC(=O)c1ccc(/N=N/c2ccc(O)c(C(=O)O)c2)cc1 [Balsalazide Sodium] | -0.386
9 | CC(C)(C)NC[C@H](O)c1ccc(O)c(CO)c1 [Levalbuterol hydrochloride] | -0.471
10 | NC(CO)C(=O)NNCc1ccc(O)c(O)c1O (configuration not stated) [Benserazide hydrochloride] | -0.42
11 | Cc1ccc(NC(=O)c2ccc(CN3CCN(C)CC3)cc2)cc1Nc1nccc(-c2cccnc2)n1 [Imatinib] | 4.02
12 | Cc1cc2c(cc1S(N)(=O)=O)S(=O)(=O)CCC2 [Meticrane] | -0.464
13 | O=C1O[C@H]([C@@H](O)CO)C(O)=C1O [Ascorbic acid] | -0.529
14 | N=C(N)NCC1COC2(CCCCC2)O1 (configuration not stated) [Guanadrel sulfate] | -0.413
15 | CC[N+](C)(CC)CCOC(=O)C1c2ccccc2Oc2ccccc21 [Methantheline bromide] | -0.359
16 | CO/N=C(\C(=O)N[C@@H]1C(=O)N2C(C(=O)O)=C(COC(N)=O)CS[C@H]12)c1ccco1 [Cefuroxime sodium salt] | -0.419

Row | Structure (SMILES) | filipin (z-score)
17 | O=C(OCC(O)CO)c1ccccc1Nc1ccnc2cc(Cl)ccc12 (configuration not stated) [Glafenine hydrochloride] | -0.297
18 | C[C@@H]1NC(=O)NC1=O [Methylhydantoin-5-(L)] | -0.411
19 | CC1(C)O[C@@H]2C[C@H]3[C@@H]4C[C@H](F)C5=CC(=O)CC[C@]5(C)[C@H]4[C@@H](O)C[C@]3(C)[C@]2(C(=O)CO)O1 [Flurandrenolide] | -0.236
20 | C/C(=C(\CCOP(=O)(O)O)SC(=O)c1ccccc1)N(C=O)Cc1cnc(C)nc1N [Benfotiamine] | -0.411
21 | CN1CCN(CCCN2c3ccccc3Sc3ccc(S(=O)(=O)N(C)C)cc32)CC1 [Thioproperazine dimesylate] | 2.28
22 | CN(C)CCOC(=O)C(c1ccccc1)C1(O)CCCC1 (configuration not stated) [Cyclopentolate hydrochloride] | -0.39
23 | Clc1cccc(Cl)c1NC1=NCCN1 [Clonidine hydrochloride] | -0.436
24 | CCN(CC)CCc1nc(-c2ccccc2)no1 [Oxalamine citrate salt] | -0.442
25 | N[C@H]1CONC1=O [(S)-(-)-Cycloserine] | -0.457
26 | O=C(c1ccc(F)cc1)C1CCN(CCn2c(=O)[nH]c3ccccc3c2=O)CC1 [Ketanserin tartrate hydrate] | 0.805
27 | C[N+](C)(CCOc1ccccc1)Cc1ccccc1.O=C([O-])c1cc2ccccc2cc1O [Bephenium hydroxynaphthoate] | -0.456
28 | O=C1CCc2ccc(OCCCCN3CCN(c4cccc(Cl)c4Cl)CC3)cc2N1 [Aripiprazole] | 3.23
29 | Nc1nc(F)nc2c1ncn2[C@@H]1O[C@H](CO)[C@@H](O)[C@@H]1O [Fludarabine] | -0.372
30 | CN1CCc2cccc3c2[C@H]1Cc1ccc(O)c(O)c1-3 [R(-) Apomorphine hydrochloride hemihydrate] | 0.31
31 | C[C@]12CCC(=O)C=C1C=C[C@@H]1[C@@H]2CC[C@@]2(C)[C@H]1CC[C@@]21CCC(=O)O1 [Canrenone] | -0.0815
32 | CN(C)[C@@H]1C(O)=C(C(N)=O)C(=O)[C@@]2(O)C(O)=C3C(=O)c4c(O)cccc4[C@@](C)(O)[C@H]3C[C@@H]12 [Tetracycline hydrochloride] | -0.521
